Only some compounds are listed: those with a hit (about 12% of all), similar ones and a draw of the others.
JMJD2A Tudor: inhibitors of human JMJD2A Tudor domain; O75164; AlphaScreen JMJD2A-Tudor / H3K4me3 peptide binding; Potency, µM (doses to about 114 µM), actives largely listed as inhibitors; hit rate 4.4% among 390,000; further: nearly all actives have a fitted effect of over 50% in size
Sfp PPTase inh: blocks B. subtilis Sfp PPTase activity | Q9F4F7 | Biochemical Sfp PPTase activity, qHTS | Potency, µM, hits mostly inhibitors | hit rate 3.5% among 310,000;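 further: the enzyme is Sfp with the accession as filed and its product quenches rhodamine fluorescence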
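Compounds were incubated with enzyme (final 15 nM) for 15 min at room temperature before substrate addition started the reaction. Fluorescence at 525 nm excitation, 598 nm emission was recorded immediately and after 30 minutes.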
BAZ2B inh: blocks human BAZ2B; Q9UIF8; AlphaScreen BAZ2B-H3K14Ac peptide displacement; Potency, µM (top dose mostly 114 µM), actives largely listed as inhibitors; hit rate 4.4% among 360,000; AID 504333; further: nearly all actives have a fitted effect of over 60% in size
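Compounds, titrated to a top concentration of 110 uM, were incubated 30 min at room temperature with preformed BAZ2B/acetyl-K14 H3 peptide complex (50 nM each). Proximity signal was measured by AlphaScreen after 20 min with beads.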
L3MBTL1 inh: L3MBTL1 (human) inhibition. AlphaScreen L3MBTL1–H3K9me1 peptide binding. Potency, µM (series often up to 57.1 µM), hits mostly inhibitors. hit rate 0.66% among 230,000. AID 485360; further: nearly all actives have a fitted effect of over 60% in size
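L3MBTL1 (50 nM) pre-complexed 30 min with biotinylated H3(1-15)K9me1 peptide (75 nM), then compounds added for 30 min at room temperature; AlphaScreen streptavidin donor/nickel chelate acceptor beads (10 ug/mL final) read after 30 min dark incubation.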
G9a block: inhibitors of human histone lysine methyltransferase G9a; Q96KQ7; G9a H3K9 monomethylation, AlphaScreen, 2 h; Potency, µM (doses to about 102 µM), most hits filed as inhibitors; hit rate 8.8% among 350,000; AID 504332; further: nearly all actives have a fitted effect of over 75% in size
Target sequence (Q96KQ7 913-1193 limits assumed): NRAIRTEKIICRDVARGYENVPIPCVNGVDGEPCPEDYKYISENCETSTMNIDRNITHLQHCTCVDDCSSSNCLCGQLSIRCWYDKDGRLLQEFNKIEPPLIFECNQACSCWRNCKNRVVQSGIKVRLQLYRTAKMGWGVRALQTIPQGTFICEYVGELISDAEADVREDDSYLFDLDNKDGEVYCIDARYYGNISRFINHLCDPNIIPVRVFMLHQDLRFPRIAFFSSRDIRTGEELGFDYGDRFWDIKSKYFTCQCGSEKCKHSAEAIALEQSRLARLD
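Readings reflect AlphaScreen signal from monomethyl-H3K9 antibody detection. HMT at 20 nM; substrate b-H3K9 500 nM; cofactor SAM 20 uM; 2 h RT reaction; compounds tested as titrations in qHTS with 15 min preincubation.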
HP1b binding inh: blocks HP1-beta chromodomain binding to methylated histone tails. P83916. AlphaScreen HP1-beta / biotin-H3K9me3 peptide binding. Potency, µM (titrated, usually from 114 µM), usual class: inhibitors. hit rate 0.56% among 390,000. AID 540317; further: nearly all actives have a fitted effect of over 70% in size
Target sequence (P83916 whole entry, looked up): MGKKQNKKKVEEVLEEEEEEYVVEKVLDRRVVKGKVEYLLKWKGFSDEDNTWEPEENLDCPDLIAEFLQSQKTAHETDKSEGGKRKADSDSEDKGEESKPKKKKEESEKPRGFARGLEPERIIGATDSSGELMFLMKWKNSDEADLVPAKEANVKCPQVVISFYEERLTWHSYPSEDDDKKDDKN
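AlphaScreen: HP1-beta (50 nM) preformed 30 min with biotin-H3(1-18)K9me3 peptide (50 nM) in PBS pH 7.4, 0.01% Tween-20. Compound added for 30 min at RT, then streptavidin donor/nickel chelate acceptor beads (10 ug/mL) for 30 min.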
A number is an active result; . = inactive; ? = inconclusive; / = not tested or not shown; ! = a repeat was not active; [ ] = another dose, or the depositor's remark. The call rests on the fitted dose curve; in most records, active means well fitted curve in the direction sought with a large enough effect; inconclusive means small, poorly fitted or top-dose-only effect, or another doubt; inactive means no such curve, though single readings can be large; an effect the other way counts as inactive or inconclusive.

SMILES	JMJD2A Tudor	Sfp PPTase inh	BAZ2B inh	L3MBTL1 inh	G9a block	HP1b binding inh
C/C=C\C=C/C(=O)Nc1cccc(C2=NOC3(C2)C[C@@H](C(N)=O)N(C(=O)[C@H]2CCC(=O)N2)C3)c1 (stereo partly specified)	?	35.5µM	.	/	.[12.7 µM]	?
COc1ccc(C(=O)Nc2c(N)nc(SCC(=O)Nc3ccc(NC(C)=O)cc3)[nH]c2=O)cc1	.	.	.	/	.[12.7 µM]	.
Cc1ccc[n+](CC(=O)Nc2ccc(N(C)C)cc2)c1	.	.	?	.	/	.
CCCSc1nc2c(c(=O)[nH]c(=O)n2C)n1CC(O)COc1ccccc1 (stereo unspecified)	.	.	.	.	50µM	.
CCOc1ccc(C(=O)C(C)OC(=O)CN2C(=O)NC(C)(C)C2=O)cc1 (stereo unspecified)	.	/	.	.	.	.
CCCCNCCOCCOc1ccccc1-c1ccccc1	1.41µM	.	?	.	?	?
CSC1=N/C(=C\c2ccccc2F)C(=O)S1	.	56µM	.	.	45µM	.
COc1ccc(S(=O)(=O)N2CCOCC2)cc1NC(=O)CSc1nc(C)c(C)c(C)n1	.	/	/	.	/	.
S=c1[nH]nc(Cn2nnc3ccccc32)n1-c1ccccc1	6.31µM	.	.	.	31.6µM	.
COc1ccc(Cc2nnc(NS(=O)(=O)c3ccc(NC(C)=O)cc3)s2)cc1	.	.	.	/	.	.
O=C(CN1CCCN(S(=O)(=O)c2ccc(Br)cc2)CC1)Nc1cccc(C(F)(F)F)c1	.	/	.	/	?	.
COc1cccc(NC(=O)C2CCN(S(=O)(=O)c3ccc4[nH]c5c(c4c3)CCCCC5)CC2)c1	.	/	.	/	.	.
CC(C)CCn1c(SCc2ccc(Cl)cc2)nc2c1c(=O)[nH]c(=O)n2C	.	45µM	.	.	14µM	.
Fc1ccccc1/C=N/n1c(C2CCCCC2)n[nH]c1=S	40µM	?	.	/	25µM	.
N#Cc1c(C#N)c(O)c2ccccc2c1O	.	13µM	.	.	2µM	.
COc1ccccc1NS(=O)(=O)c1cccc(C(=O)NNC(=O)C(C)NC(=O)c2ccco2)c1 (stereo unspecified)	.	/	/	.	/	.
CCCCC(c1nnnn1C1CCCC1)N1CCN(C(=O)c2ccco2)CC1 (stereo unspecified)	.	.	79µM	/	.[12.7 µM]	.
CCCCNC(=O)COC(=O)c1ccc(Cl)c(S(N)(=O)=O)c1	.	.	.	/	?	.
CCOc1ccc(CN2CCN(C(=O)c3ccco3)CC2)cc1	20µM	.	.	.	32µM	?
Cc1occc1C(=O)Nc1nn[nH]n1	45µM	.	?	/	45µM	.
O=C(NCc1n[nH]c(=S)n1-c1ccc(Br)cc1)c1cccs1	25µM	.	.	/	10µM	.
COC(=O)COc1ccc(-c2nccc(-c3ccc(Br)cc3)n2)cc1	16µM	.	.	/	.	.
CC(C)(C)c1ccc(/C=C/C(=O)Nc2ccncc2)cc1	.	.	.	.	.	.
CCCCCCCCNC(=O)c1ccc(C)cc1	/	.	.	.	/	/
CCOc1ccc(S(=O)(=O)NCCN2CCOCC2)c2ccccc12	.	79µM	.	.	.	.
SMILES	JMJD2A Tudor	Sfp PPTase inh	BAZ2B inh	L3MBTL1 inh	G9a block	HP1b binding inh
COc1cccc(N2CCN(C(=O)c3ccc4nc(N5CCCCC5)sc4c3)CC2)c1	?	.	.	/	40µM	.
CN(C)S(=O)(=O)c1cccc(N=C2NN=C(c3ccccc3)CS2)c1	.	.	.	?	35µM	?
Cc1cc(NC(=O)COC(=O)c2oc3c(Cl)cccc3c2C)no1	.	.	.	.	.	.
COC(=O)c1sc(S(=O)(=O)NCCC(=O)O)c(C(=O)OC)c1C	.	.	.	.	?	.
COc1ccccc1-c1cc(C(=O)N2CCN(S(=O)(=O)c3ccc(C)cc3)CC2)[nH]n1	.	.	.	.	.	.
Cc1c(/C=N/NC(=O)COc2ccccc2[N+](=O)[O-])c2ccccc2n1C	.	.	.	.	.	.
NC(=O)CC(NC(=O)Cc1cccc2ccccc12)c1ccc(N2CCC(N3CCCCC3)CC2)c([N+](=O)[O-])c1 (stereo unspecified)	.	.	.	.	/	.
CCOC(=O)CSc1nc2c(sc(=S)n2-c2ccccc2OC)c(=O)n1-c1ccccc1OC	.	.	.	/	.	.
CCNC(=O)N1CCN(CCCC(c2ccc(F)cc2)c2ccc(F)cc2)CC1	.	.	.	.	.	.
